Test results taken from PubChem BioAssay (Tox21).
Inconclusive results are not listed. A number with no mark means an inactive call. The source made the active and inactive calls. The call rests on the fitted dose curve; in most records, active means well fitted cell-killing curve with a large enough effect in the repeat runs; inconclusive means weak or mixed curves, or effect the other way; inactive means flat fitted curve, though single readings scatter.
On the % scale 0 is the no-effect control and ±100 the full control effect.

Assay: cAMP Responsive Elements (CRE) small molecule antagonists, cell-based qHTS assay: qHTS cell viability counter screen (AID 2060913); further: nearly all actives have a fitted effect of over 40% in size
Conditions: CRE-bla HEK293T viability, CellTiter-Glo luminescence, 5 h; series mostly up to 92.4 µM; viability change, negative = cytotoxic: at the top concentration
Procedure, shortened: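 HEK293T CRE-bla, 2,000 cells/well, 18 h preincubation; cpd in DMSO + NKH477 0.25 uM final, 3 h 37 C/5% CO2; LiveBLAzer 2 h RT, then CellTiter-Glo 30 min RT, luminescence.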
In the case of `C=C(Cl)Cl`, the “viability change, negative = cytotoxic” value is reported as 9.3%.
For `COc1cc(C[C@@H](C)N)c(OC)cc1Br`, the “viability change, negative = cytotoxic” value was -4.6%.
For `CCN(CCO)CCn1c(Cc2ccccc2)nc2c1c(=O)n(C)c(=O)n2C`, the “viability change, negative = cytotoxic” value was -1.53% [at 42.5 µM].
In the case of `CNC(=O)Oc1cccc2ccccc12`, the Potency is reported as “inactive”.
With `C=CC(=O)OCCO` the Potency was “inactive”.
In the case of `COc1cc(C[C@@H](C)N)c(OC)cc1C`, the “viability change, negative = cytotoxic” value is reported as -1.48%.
In the case of `c1cc[c]([Sb]([c]2ccccc2)[c]2ccccc2)cc1`, the “viability change, negative = cytotoxic” value is reported as -5.31%.
With `Nc1nc(N)nc(NC2CC2)n1` the Potency was “inactive”.
In the case of `[O]=[Cr][O][Cr]=[O]`, the “viability change, negative = cytotoxic” value is reported as 2.52%.
In the case of `COC(=O)Cc1ccccc1`, the “viability change, negative = cytotoxic” value is reported as -2.79%.
In the case of `Cc1cc(C(C)(C)c2ccc(O)c(C)c2)ccc1O`, the “viability change, negative = cytotoxic” value is reported as -16.4%.
For `CNCC(=O)c1ccc(O)c(O)c1`, the “viability change, negative = cytotoxic” value was 5.69% [at 42.5 µM].
For `Nc1ccccc1C(=O)OCC(O)CO` (stereo not given), the “viability change, negative = cytotoxic” value was 4.8% [at 42.5 µM].
With `O=C(O)c1cc(Oc2ccc(C(F)(F)F)cc2Cl)ccc1[N+](=O)[O-]` the Potency was “inactive”.
For `CNC(=O)Oc1ccccc1C1OCCO1`, the “viability change, negative = cytotoxic” value was -6.27%.
In the case of `CN=CNc1ccc(C)cc1C`, the “viability change, negative = cytotoxic” value is reported as 4.89%.
With `c1ccc(-c2cccc(-c3ccccc3)c2)cc1` the Potency was “inactive”.
For `CC(Cc1ccccc1)N(C)Cc1ccco1` (stereo not given), the “viability change, negative = cytotoxic” value was 0.988% [at 42.5 µM].
With `CCCCOC(=O)[C@@H](C)Oc1ccc(Oc2ccc(C#N)cc2F)cc1` the “viability change, negative = cytotoxic” value was -3.37%.
With `C=CCN1CC[C@]23c4c5ccc(O)c4O[C@H]2C(=O)CC[C@@]3(O)[C@H]1C5` the “viability change, negative = cytotoxic” value was 7.51% [at 42.5 µM].
